# Reference: the supplement of paper PMC10127200
# Where a name gives a salt, the structure may show the parent alone.
# Tests used:
# Experiment in all cases: Euclidean distance of Cell Painting phenotypic profile (signed KS, 77 features) to DMSO centroid (dimensionless distance); 5 or 10 uM (library dependent); higher = stronger phenotypic change vs DMSO (phenoactivity)
# Conditions in all cases: 48 h
# [1] = test system: 786-O
# How it was run: (§1)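 At 10 or 5 uM, as set by the library, and 0.1% DMSO final, compounds were applied for 48 h to five cancer lines and one healthy fibroblast line. Stained cells were imaged confocally at 20X in 9 fields per well, and Harmony extracted 77 features scored as signed Kolmogorov-Smirnov statistics against vehicle wells on the same plate. Profiles underwent plate-position correction, correlation weighting and replicate averaging at the top dose. Phenoactivity is the Euclidean distance from each such profile to the median vehicle profile.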
# [2] = test system: A549
# How it was run: as §1
# [3] = test system: DU145
# How it was run: as §1
# [4] = test system: FB
# How it was run: as §1
# [5] = test system: HEPG2
# How it was run: as §1
# [6] = test system: OVCAR4
# How it was run: as §1
Compound,Euclidean distance [1],Euclidean distance [2],Euclidean distance [3],Euclidean distance [4],Euclidean distance [5],Euclidean distance [6]
COc1ncc(-c2ccc3nccc(-c4ccnnc4)c3c2)cc1NS(=O)(=O)c1ccc(F)cc1F,4.98,3.16,2.84,3.96,2.53,3.04
CN(C)CC/C=C1/c2ccccc2Sc2ccc(Cl)cc21 [Chlorprothixene],1.17,0.711,1.22,1.27,1.86,1.33
CCOc1cc(CC(=O)N[C@@H](CC(C)C)c2ccccc2N2CCCCC2)ccc1C(=O)O [Repaglinide],1.98,0.783,1.26,1.42,1.04,1.55
Clc1ccc2c(c1)C(N1CCNCC1)=Nc1ccccc1O2 [Amoxapine],1.43,1.02,1.12,1.06,0.744,1.09
O=C(O)CCCC[C@@H]1SC[C@@H]2NC(=O)N[C@@H]21 [Biotin (Vitamin B7)],0.776,0.871,0.982,0.902,0.533,1.23
CC(=O)N1CCN(c2ccc(OCC3COC(Cn4ccnc4)(c4ccc(Cl)cc4Cl)O3)cc2)CC1 (centres undefined) [Ketoconazole],1.55,0.896,2.29,0.789,0.391,0.644
COc1ccc(COc2ccc(Cc3cnc(N)nc3N)cc2OC)cc1,0.708,1.1,0.739,1.13,2.08,0.792
NNc1nncc2ccccc12 [Hydralazine HCl],1.33,1.23,0.857,1.33,0.411,0.975
COC(=O)N1CCN(Cc2cccc(NC(=O)Nc3ccc(C)nc3)c2F)CC1,1.27,1.17,0.538,0.851,0.768,1.28
CN(NC(=O)CC(=O)NN(C)C(=S)c1ccccc1)C(=S)c1ccccc1 [Elesclomol (STA-4783)],5.12,5.4,4.86,6.42,1.29,6.01
COc1cc([C@@H]2c3cc4c(cc3[C@@H](O[C@@H]3O[C@@H]5CO[C@@H](C)O[C@H]5[C@H](O)[C@H]3O)[C@H]3COC(=O)[C@H]23)OCO4)cc(OC)c1O [Etoposide],4.29,2.57,3.62,3.88,4.18,3.21
Cc1nc(NC(=O)N2CCC[C@H]2C(N)=O)sc1-c1ccnc(C(C)(C)C(F)(F)F)c1 [Alpelisib (BYL719)],1.4,1.45,1.3,2.29,1.09,2.02
Cc1cnc(Nc2ccc(N3CCN(C)CC3)cc2)nc1Nc1cccc(S(=O)(=O)NC(C)(C)C)c1,3.77,4.93,3.18,3.58,2.58,3.26
CC(C)n1cnc2c(NCCc3ccc(O)cc3)nc(-c3csc4ccccc34)nc21 [StemRegenin 1 (SR1)],0.931,1.13,1.12,1.04,1.04,0.909
CCCCOc1ccc(C(=O)Nc2ccc(F)cc2F)cc1,1.45,1.45,1.14,1.28,0.872,1.5
CC(=O)OCC(=O)[C@@]1(O)CC[C@H]2[C@@H]3CCC4=CC(=O)C=C[C@]4(C)[C@H]3[C@@H](O)C[C@@]21C [Prednisolone Acetate],1.1,2.13,2.13,1.96,0.76,2.1
CC(C)(C)c1nc(-c2cccc(NS(=O)(=O)c3c(F)cccc3F)c2F)c(-c2ccnc(N)n2)s1,1.53,1.16,1.31,3.02,1.45,1.03
CN(C)CCC(c1ccc(Cl)cc1)c1ccccn1 (centres undefined) [Chlorpheniramine Maleate],1.37,0.807,1.01,1.23,1.4,1.15
CC(=O)OC(C)C[N+](C)(C)C (centres undefined) [Methacholine chloride],0.977,1.02,1.24,0.67,0.576,1.45
CCOC(=O)N1c2ccc(C(F)(F)F)cc2[C@@H](N(Cc2cc(C(F)(F)F)cc(C(F)(F)F)c2)C(=O)OC)C[C@H]1CC [Torcetrapib],1.3,0.836,1.01,0.99,0.467,1.29

Compound,Euclidean distance [1],Euclidean distance [2],Euclidean distance [3],Euclidean distance [4],Euclidean distance [5],Euclidean distance [6]
c1ccc(-c2[nH]ncc2-c2ccnc3ccccc23)nc1,0.643,0.916,0.92,1.27,1.24,0.931
C[C@@H](Oc1cc(-c2cnn(C3CCNCC3)c2)cnc1N)c1c(Cl)ccc(F)c1Cl,3.69,4.3,3.56,5.27,4.27,4.15
CCOc1nc2cccc(C(=O)O)c2n1Cc1ccc(-c2ccccc2-c2nnn[nH]2)cc1 [Candesartan],2.07,1.74,1.69,3.34,0.856,1.84
CN(C)[C@@H]1C(O)=C(C(N)=O)C(=O)[C@@]2(O)C(O)=C3C(=O)c4c(O)ccc(Cl)c4[C@@](C)(O)[C@H]3C[C@@H]12 [Chlortetracycline HCl],1.45,0.912,1.04,0.904,0.464,1.05
N#CCNC(=O)c1ccc(-c2ccnc(Nc3ccc(N4CCOCC4)cc3)n2)cc1 [Momelotinib (CYT387)],2.83,3.71,3.36,3.49,2.74,2.48
COc1ccc(CN2CCN(C(c3ccc(F)cc3)c3ccc(F)cc3)CC2)c(OC)c1OC [Lomerizine HCl],0.896,1.09,0.808,1.17,1.31,0.83
COC(=O)C1=C(C)NC(C)=C(C(=O)OCC(C)C)C1c1ccccc1[N+](=O)[O-] (centres undefined) [Nisoldipine],2.53,0.958,1.95,1.86,2.21,1.43
COc1cc2ncnc(Nc3ccc(F)c(Cl)c3)c2cc1OCCCN1CCOCC1 [Gefitinib (ZD1839)],2.03,2.48,2.47,1.24,1.6,1.64
COc1ccc2ccc(=O)oc2c1CC=C(C)C [Osthole],1.34,0.749,0.86,1.14,0.394,0.956
Cn1cnc2c(F)c(Nc3ccc(Br)cc3Cl)c(C(=O)NOCCO)cc21 [Selumetinib (AZD6244)],2.23,2.67,2.91,2.95,1.72,2.19
C=CC(=O)N1CC[C@H](n2nc(C#Cc3cc(OC)cc(OC)c3)c3c(N)ncnc32)C1,2.21,1.47,2.08,4.1,3.97,1.58
O=C(O)Cc1ccc(-c2ccccc2)cc1 [4-Biphenylacetic acid],1.14,1.09,1.65,1.66,0.638,1.62
NC[C@@H]1O[C@H](O[C@H]2[C@@H](O)[C@H](O[C@@H]3[C@@H](O)[C@H](N)C[C@H](N)[C@H]3O[C@H]3O[C@H](CO)[C@@H](O)[C@H](O)[C@H]3N)O[C@@H]2CO)[C@H](N)[C@@H](O)[C@@H]1O [Paromomycin Sulfate],1.05,1.06,0.88,1.2,0.817,1
Cc1ccnc(NS(=O)(=O)c2ccc(N)cc2)n1 [Sulfamerazine],1.24,0.793,0.847,0.862,0.67,1.2
CC[C@]12CCCN3CCc4c(n(c5ccccc45)[C@@](O)(C(=O)OC)C1)[C@@H]32 [Vincamine],1.3,1.33,0.578,0.795,0.91,1.18
C[N+](C)(C)CCOC(N)=O [Carbachol],1.07,1.19,0.687,1.16,0.696,1.56
C[C@@H]1CC(=O)NN=C1c1ccc(NN=C(C#N)C#N)cc1 [Levosimendan],1.83,0.486,1.3,1.44,0.487,0.625
CC(C)Nc1cc(-c2c[nH]c(C(=O)N[C@H](CO)c3cccc(Cl)c3)c2)c(Cl)cn1,2.42,4.11,3.64,3.51,1.79,3.1
Cc1cccc(Nc2cc(Cl)nc(SCC(=O)O)n2)c1C,1.08,0.839,0.785,0.914,0.873,0.647
